Measured values as given in the supplement of paper PMC9262897, “Low-cost anti-mycobacterial drug discovery using engineered E. coli” (Nature Communications, 2022).
Counter-ions that a name gives are not always drawn. ± gives the standard deviation of the averaged measurements.

What follows are compounds tested on E. coli TESEC Mtb Asd (assay: growth (OD600 after 10 h); higher = more growth (less inhibition)). Details: arabinose induction (level): High; compound 0.1 mM; raw OD600 reference: median of DMSO wells 0.331, cell-free background 0.041.
Experimental: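 TESEC E. coli strains in which the native enzyme is deleted and replaced by arabinose-inducible Mtb Asd, DapB, CysH or TrpD, each grown in its selective medium. Strains were screened against the Prestwick library at 0.1 mM and 1% DMSO in 384-well format at low and high arabinose induction. Growth is read as OD600 after 10 h in triplicate.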
Cc1cn[nH]c1 [Fomepizole] showed a growth of 0.233 ± 0.036.
Work on NC1CCN(c2nc3c(cc2F)c(=O)c(C(=O)O)cn3-c2ccc(F)cc2F)C1 (configuration not stated) [Tosufloxacin hydrochloride] yielded a growth of 0.054 ± 0.01.
CN(C)CCN1C(=O)c2ccccc2N(C)c2ccccc21 [Dibenzepine hydrochloride] was tested, and the growth was 0.23 ± 0.059.
Nc1nc(NC2CC2)c2ncn([C@H]3C=C[C@@H](CO)C3)c2n1 [Abacavir Sulfate] gave a growth of 0.317 ± 0.022.
For O=C(NCCN1CCOCC1)c1ccc(Cl)cc1 [Moclobemide], the growth was 0.323 ± 0.11.
CC(C)C[C@H](NC(=O)[C@@H](O)[C@H](N)Cc1ccccc1)C(=O)O [Ubenimex] gave a growth of 0.395 ± 0.019.
For CC(C(=O)O)c1ccc(-c2ccccc2)c(F)c1 (configuration not stated) [Flurbiprofen], the growth was 0.366 ± 0.076.

Same assay, conditions: arabinose induction (level): Low; compound 0.1 mM; raw OD600 reference: median of DMSO wells 0.417, cell-free background 0.041
Compound CC1(C)O[C@@H]2C[C@H]3[C@@H]4C[C@H](F)C5=CC(=O)C=C[C@]5(C)[C@@]4(F)[C@@H](O)C[C@]3(C)[C@]2(C(=O)CO)O1 [Fluocinolone acetonide] has a growth of 0.401 ± 0.017.
In the case of O=C1CC[C@@H](C(=O)N2CSC[C@H]2C(=O)O)N1 [Pidotimod], the growth is reported as 0.415 ± 0.024.
For Cc1cc(NS(=O)(=O)c2ccc(N)cc2)no1 [Sulfamethoxazole], the growth was 0.41 ± 0.063.
Compound CN(Cc1cnc2nc(N)nc(N)c2n1)c1ccc(C(=O)N[C@@H](CCC(=O)O)C(=O)O)cc1 (racemic) [Amethopterin (R,S)] has a growth of 0.368 ± 0.029.
For CN(C)CCCN1c2ccccc2CCc2ccc(Cl)cc21 [Clomipramine hydrochloride], the growth was 0.0482 ± 0.0034.
In the case of CN1CCN2c3ccccc3Cc3ccccc3C2C1 (configuration not stated) [Mianserine hydrochloride], the growth is reported as 0.303 ± 0.04.
CCCN(CCC)C(=O)C(CCC(=O)O)NC(=O)c1ccccc1 (configuration not stated) [Proglumide] gave a growth of 0.368 ± 0.053.
CCCCOc1ccc(CC(=O)NO)cc1 [Bufexamac] showed a growth of 0.418 ± 0.034.
CC(C)CC(=O)N[C@H](C(=O)N[C@H](C(=O)N[C@@H](CC(C)C)[C@@H](O)CC(=O)N[C@@H](C)C(=O)N[C@@H](CC(C)C)[C@@H](O)CC(=O)O)C(C)C)C(C)C [Pepstatin A] showed a growth of 0.427 ± 0.064.
Work on CO[C@@]1(NC(=O)C2SC(=C(C(N)=O)C(=O)O)S2)C(=O)N2C(C(=O)O)=C(CSc3nnnn3C)CS[C@@H]21 (some centres not stated) [Cefotetan] yielded a growth of 0.048 ± 0.0045.
Work on CC[N+](CC)(CC)CCC(O)(c1ccccc1)C1CCCCC1 (configuration not stated) [Tridihexethyl chloride] yielded a growth of 0.369 ± 0.085.
In the case of O=C1c2ccccc2C(=O)C1c1ccccc1 [Phenindione], the growth is reported as 0.321 ± 0.023.
CC(C)NC(=N)NC(=N)Nc1ccc(Cl)cc1 [Proguanil hydrochloride] gave a growth of 0.31 ± 0.068.
With Cc1[nH]cnc1CN1CCc2c(c3ccccc3n2C)C1=O [Alosetron hydrochloride] the growth was 0.263 ± 0.027.
For O=c1cc(-c2ccc(O)c(O)c2)oc2cc(O)cc(O)c12 [Luteolin], the growth was 0.063 ± 0.0053.
For O=C1OC(CN2CCOCC2)CN1/N=C/c1ccc([N+](=O)[O-])o1 (configuration not stated) [Furaltadone hydrochloride], the growth was 0.0559 ± 0.0011.
Work on O=C(c1ccc(OCCN2CCCCC2)cc1)c1c(-c2ccc(O)cc2)sc2cc(O)ccc12 [Raloxifene hydrochloride] yielded a growth of 0.0566 ± 0.0034.
CNS(=O)(=O)Cc1ccc2[nH]cc(CCN(C)C)c2c1 [Sumatriptan succinate] showed a growth of 0.503 ± 0.03.
Cc1ccc(C)c(OCCCC(C)(C)C(=O)O)c1 [Gemfibrozil] gave a growth of 0.214 ± 0.0039.
For O=C(NCC(O)CO)c1c(I)c(C(=O)NCC(O)CO)c(I)c(N(CCO)C(=O)CO)c1I (configuration not stated) [Ioversol], the growth was 0.46 ± 0.019.
Work on CN(C)CCOC(c1ccc(Cl)cc1)c1ccccn1 (configuration not stated) [Carbinoxamine maleate salt] yielded a growth of 0.44 ± 0.01.
With C=CCSCC1Nc2cc(Cl)c(S(N)(=O)=O)cc2S(=O)(=O)N1 (configuration not stated) [Althiazide] the growth was 0.441 ± 0.019.
CC(=O)OCC(=O)[C@@]1(O)[C@H](C)C[C@H]2[C@@H]3CCC4=CC(=O)C=C[C@]4(C)[C@@]3(F)[C@@H](O)C[C@@]21C [Dexamethasone acetate] showed a growth of 0.356 ± 0.056.
CC(C)(C)NCC(O)c1ccc(O)c(CO)c1 (configuration not stated) [Salbutamol] showed a growth of 0.436 ± 0.032.
For CC(C)NCC(O)c1cc(O)cc(O)c1 (configuration not stated) [Metaproterenol sulfate, orciprenaline sulfate], the growth was 0.346 ± 0.019.
CN(CCOc1ccc(NS(C)(=O)=O)cc1)CCc1ccc(NS(C)(=O)=O)cc1 [Dofetilide] gave a growth of 0.336 ± 0.076.
Compound N=c1nc(N2CCCCC2)cc(N)n1O [Minoxidil] has a growth of 0.384 ± 0.054.
Clc1ccccc1C(c1ccccc1)(c1ccccc1)n1ccnc1 [Clotrimazole] showed a growth of 0.0472 ± 0.0021.
CC(=O)Oc1ccccc1C(=O)Nc1ncc([N+](=O)[O-])s1 [Nitazoxanide] gave a growth of 0.05953 ± 0.00059.
In the case of CCOc1ccccc1OC(c1ccccc1)C1CNCCO1 (configuration not stated) [Reboxetine mesylate], the growth is reported as 0.296 ± 0.061.
NC(=O)c1cc[n+](CC2=C(C(=O)[O-])N3C(=O)[C@@H](NC(=O)[C@@H](c4ccccc4)S(=O)(=O)O)[C@H]3SC2)cc1 [Cefsulodin sodium salt] showed a growth of 0.423 ± 0.028.
CC(C)(C)NC(=O)[C@@H]1C[C@@H]2CCCC[C@@H]2CN1C[C@@H](O)[C@H](Cc1ccccc1)NC(=O)[C@H](CC(N)=O)NC(=O)c1ccc2ccccc2n1 [Saquinavir mesylate] was tested, and the growth was 0.0524 ± 0.001.
For CCCCOC(=O)c1ccc(O)cc1 [Butylparaben], the growth was 0.193 ± 0.017.
In the case of Cc1cn[nH]c1 [Fomepizole], the growth is reported as 0.364 ± 0.065.
For NC1CCN(c2nc3c(cc2F)c(=O)c(C(=O)O)cn3-c2ccc(F)cc2F)C1 (configuration not stated) [Tosufloxacin hydrochloride], the growth was 0.0575 ± 0.0039.
With CN(C)CCN1C(=O)c2ccccc2N(C)c2ccccc21 [Dibenzepine hydrochloride] the growth was 0.317 ± 0.04.
Nc1nc(NC2CC2)c2ncn([C@H]3C=C[C@@H](CO)C3)c2n1 [Abacavir Sulfate] was tested, and the growth was 0.423 ± 0.015.
O=C(NCCN1CCOCC1)c1ccc(Cl)cc1 [Moclobemide] was tested, and the growth was 0.395 ± 0.14.
CC(C)C[C@H](NC(=O)[C@@H](O)[C@H](N)Cc1ccccc1)C(=O)O [Ubenimex] was tested, and the growth was 0.382 ± 0.025.
CC(C(=O)O)c1ccc(-c2ccccc2)c(F)c1 (configuration not stated) [Flurbiprofen] showed a growth of 0.238 ± 0.056.
